# Screening results (PubChem)
# In the library only some 3.4% were active in any assay of this set; here they are far more common.
# MITF inh – MITF inhibitors, primary screen, biochemical, AlphaScreen, human; Microphthalmia-associated transcription factor (Homo sapiens), O75030; inhibition, % at 2.6 µM; AlphaScreen MITF homodimerization, bead proximity signal; 0.91% of 650,000 active; in the data active means inhibition above about 50%
# FBW7 act – FBW7 E3 ligase activators, primary screen, biochemical, AlphaScreen, human | AlphaScreen FBW7–phospho-cyclin E peptide binding, activator screen | normalized activity (activation), % at 26.1 µM | 0.13% of 650,000 active | AID 1259310, 2017; in the data active means normalized activity above about 1.9%;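 further: purified mutant Fbw7 with reduced substrate affinity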
# TEAD-YAP block – TEAD-YAP interaction inhibition, primary screen, TEAD-YAP interaction inhibitor project, luminescence, HEK-TIYL cells. inhibition, % at 9.12 µM. TEAD-Gal4/YAP UAS-luciferase luminescence. 1.4% of 640,000 active; in the data active means inhibition above about 32%
# GPR151 activ – activators of human GPR151, primary screen, cell-based, PathHunter beta-arrestin, luminescence; G-protein coupled receptor 151 (Homo sapiens), Q8TDV0; PathHunter beta-arrestin GPR151 cells; activation, % at 11.2 µM; 1% of 650,000 active; AID 1508602, 2020; in the data active means activation above about 4.9%
# Target sequence (Q8TDV0 whole entry, looked up): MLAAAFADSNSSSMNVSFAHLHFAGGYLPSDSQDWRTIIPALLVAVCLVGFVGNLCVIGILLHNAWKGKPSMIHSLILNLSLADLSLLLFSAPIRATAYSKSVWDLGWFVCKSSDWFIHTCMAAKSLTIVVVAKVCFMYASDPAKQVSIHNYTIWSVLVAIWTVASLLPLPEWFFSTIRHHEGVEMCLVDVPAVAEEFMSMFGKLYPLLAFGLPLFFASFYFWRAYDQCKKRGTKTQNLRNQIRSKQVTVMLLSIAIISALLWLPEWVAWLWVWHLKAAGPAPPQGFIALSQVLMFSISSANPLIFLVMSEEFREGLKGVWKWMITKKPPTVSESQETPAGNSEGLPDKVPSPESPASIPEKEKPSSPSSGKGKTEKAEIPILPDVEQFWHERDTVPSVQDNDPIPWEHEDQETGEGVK
# GPR151 confirm – GPR151 activators, triplicate retest, confirmation, cell-based, PathHunter beta-arrestin, luminescence; shares compounds with GPR151 activ; GPR151 PathHunter beta-arrestin cells, 90 min; % of EA-reagent control over plate median; activation, % at 11.2 µM; 6,700 tested, under 10 active; AID 1508609, 2020;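 active means mean percent activation across replicates above the confirmation screen cutoff of 4.91%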
# GPR119 counter – GPR119 activators in beta-arrestin cells, counter-screen for GPR151 activator project, cell-based, PathHunter beta-arrestin, luminescence, triplicate. shares compounds with GPR151 activ. 90 min; 0 = compound-well median, 100 = enzyme-acceptor control. activation, % at 11.2 µM. 0.3% of 6,700 active. AID 1508611, 2020;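 active means mean percent activation in the counterscreen above 29.09%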;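 further: counterscreen on off-target GPR119 to flag nonselective hits from the GPR151 activator screen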
# A number is an active result; - = inactive; . = not tested or not shown; ! = a repeat was not active.
SMILES,MITF inh,FBW7 act,TEAD-YAP block,GPR151 activ,GPR151 confirm,GPR119 counter
CCOc1ccc2cc(S(=O)(=O)NCc3ccccc3)ccc2c1,-,-,-,5.2,-,-
CC(C)c1ccc(N(CC(=O)NCCSc2ccccc2)S(C)(=O)=O)cc1,-,-,-,21,-,-
CC1=C(C(=O)Nc2ccc(F)cc2)C(c2ccccc2Br)NC(=O)N1 (centres undefined),-,-,-,5.1,-,-
CCOC(=O)c1c(C)nn(CC2CCCCC2)c1N,-,-,-,-,.,.
O=C(N/N=C/c1ccc(O)cc1O)c1ccc(NC(=O)c2ccccc2Cl)cc1,-,-,-,-,.,.
COc1cccc(/C=N/NC(=O)/C(=C\c2cccs2)NC(=O)c2ccccc2)c1O,-,-,-,6.2,-,-
CCc1ccccc1N(CC(=O)Nc1ccc(F)c(F)c1)S(C)(=O)=O,-,-,-,6.7,-,-
Cc1ccc(C)c(N2C(=O)/C(=C/c3ccc(Cl)cc3)C=C2c2ccccc2)c1,-,-,-,-,.,.
CCOc1ccc(CCNC(=O)c2[nH]c(C)c(C(C)=O)c2C)cc1OCC,-,-,-,14,-,-
CCCNc1cc(C)nc(-c2ccccc2)n1,-,-,-,-,.,.
O=C(NC1CCOC1)c1cc(COc2ccc3ncccc3c2)on1 (centres undefined),-,-,-,5.2,-,-
O=C(On1c(-c2ccc(F)cc2)nc2ccccc2c1=O)c1ccc(Cl)cc1,-,-,-,5.1,-,-
CCCNC(=O)C1CCN(Cc2cnn(-c3ccccc3)c2-n2cccc2)CC1,-,-,-,-,.,.
Cc1cc(-c2nnco2)c(C)n1-c1ccccc1,-,-,-,-,.,.
COC(=O)C1=C(C)NC2=C(C(=O)CC(c3cccs3)C2)C1c1cccs1 (centres undefined),-,-,-,-,.,.
Cc1ncn(-c2ccc(Nc3cc(-c4cccc(N5CCOCC5)c4)ccn3)cc2)n1,-,-,-,-,.,.
CCOc1cc(/C=C2/C(=N)N3N=C(CC)SC3=NC2=O)ccc1OCCOc1ccc(C)cc1,-,-,-,-,.,.
COc1ccc(C2C(C(=O)N(C)CCc3ccccn3)c3ccccc3C(=O)N2Cc2ccc(F)cc2)cc1 (centres undefined),-,-,-,-,.,.
O=C(Nc1nc2c(s1)-c1cccc3cccc-2c13)C1CC1,-,-,-,5.0,-,-
O=c1c2ccccc2nc(SCc2ccncc2)n1CC1CCCO1 (centres undefined),-,-,-,6.2,-,-
Cc1cc(NC(=O)c2ccc3c(c2)C(=O)N(CC2CCCO2)C3=O)no1 (centres undefined),-,-,-,-,.,.
CCN(Cc1c(C(=O)OC)nnn1-c1nonc1N)c1ccccc1,-,-,-,5.1,-,-
O=C(Nc1ccc(I)cc1F)NC1CCCCC1,-,-,-,-,.,.
C=CCOc1cccc(C(=O)NC(C)c2ccccc2)c1 (centres undefined),-,-,-,-,.,.
CCOc1ccc(C2C(C#N)=C(N)Oc3n[nH]c(-c4ccncc4)c32)cc1OCC (centres undefined),-,-,-,-,.,.
SMILES,MITF inh,FBW7 act,TEAD-YAP block,GPR151 activ,GPR151 confirm,GPR119 counter
CCCNC(=O)C(=O)NCC1OCCCN1S(=O)(=O)c1ccc(F)cc1 (centres undefined),-,-,-,-,.,.
COCCn1c(C)cc(C2=NNC(=Nc3ccccc3)SC2)c1C,-,-,57,11,-,-
C=CCNC(=O)c1nn2cccnc2c1Cl,-,-,-,5.3,-,-
NC(=O)NC(=O)COc1ccc(F)cc1Br,-,-,-,8.2,-,-
C/C(=N\NC(=O)c1ccco1)c1ccc(F)cc1,-,-,-,-,.,.
CCOc1cc(-c2nc3sc4c(c3c(=O)[nH]2)CCCC4)ccc1OCc1ccccc1F,-,-,-,5.5,-,-
COc1cc(Br)c(CN(C)CCN(C)C)cc1OC,-,-,-,-,.,.
Cc1ccc(/C=C2/SC(=S)N(CCC(=O)O)C2=O)o1,-,-,-,-,.,.
Cc1cc(CNC2CCN(Cc3ccccc3)CC2)c(C)n1CC(C)C,-,-,-,6.8,-,-
COc1ccc(C(=O)N(Cc2cccs2)C2CC(C)(C)NC(C)(C)C2)cc1,-,-,-,7.4,-,-
COc1ccc(C)cc1S(=O)(=O)N1CCC(C(=O)Nc2ccc3c(c2)OCO3)CC1,-,-,-,-,.,.
COCCNC(=O)CCc1c(C)nc2cc(-c3cccc(F)c3)nn2c1C,-,-,-,-,.,.
CN1CCC(N(C)CC(O)COCc2ccccc2F)CC1 (centres undefined),-,-,-,-,.,.
COc1ccccc1C(NC(=O)c1nccc2ccccc12)c1nccn1C (centres undefined),-,-,-,6.4,-,-
COCCNC(=O)C1C2C=CC3(CN(Cc4ccc(C)cc4)C(=O)C13)O2 (centres undefined),-,-,-,14,-,-
O=[N+]([O-])c1ccc(Cl)c(S(=O)(=O)N2CCN(Cc3ccccc3)CC2)c1,-,-,-,-,.,.
COC(=O)[C@H](Cc1ccccc1)NC(=O)c1cc(COc2c(F)cccc2F)on1,-,-,-,5.6,-,-
CCc1ccccc1NC(=O)CCC(=O)OCC(=O)c1ccc(Cl)cc1,-,-,-,8.7,-,-
O=[N+]([O-])c1ccc(-c2nc(C=Nc3cccc(Cl)c3)c(O)o2)cc1,-,-,-,-,.,.
N#CCCN(CCC#N)C(=O)Cc1ccc(Br)cc1,-,-,-,-,.,.
Cc1ccc(NC(=O)CNC(=O)c2c[nH]c3ccccc23)cc1F,-,-,-,5.7,-,-
COc1ccc(CN2CN=C(Nc3nc(C)c4ccccc4n3)NC2)cc1,-,-,-,-,.,.
CC(C)C[C@H](O)C(=O)N1CCN(c2ccc3[nH]ncc3c2)CC1,-,-,-,5.0,-,-
CC(=O)c1ccc(N2CCN(C(=O)Nc3cccc(F)c3)CC2)cc1,-,-,-,10.7,-,-
Cc1ccc2c(c1)N(CC(=O)Nc1ccc(Cl)cc1)C(=O)C(C)O2 (centres undefined),-,-,-,22,-,-
Clc1ccc(CSc2ncnc3nc[nH]c23)cc1,-,-,-,6.6,-,-
CN1CCC(=C2c3ccccc3C=Cc3ccccc32)CC1,-,-,-,5.3!,-,-
